Results taken from PubChem BioAssay AID1159580 (chemical genetic matrix, 2015).
Values joined by “and” are separate entries in the source; they are usually repeats but may differ in a detail not shown here. Equal entries are not always repeated. Screen size: about 5,500 compounds; about 2,000 (36%) were called active. Roughly 18% stayed inconclusive and do not appear here. No stated cut-off is given here; in the data, active means normalized growth mostly below about 0.91 (no sharp cut-off); inconclusive means no clear call, values can overlap the other calls; inactive means mostly above about 0.92. The list shows a part of the results.

Test: chemical genetic growth profiling, strain panel (AID 1159580);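 further: tested at 20 µM; growth read once vehicle control cultures reached saturation at 30 °C; 1 = growth at the plate median or of vehicle wells; lower values mean less growth of the strain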
Conditions: S. cerevisiae deletion strains, growth OD

Measured: normalized growth

O[N+]1=CC=CCC1=S.On1ccccc1=S.[Zn]
active: locus YAL013W, strain DEP1, active compounds read low 0.0588 | locus YAL021C, strain ccr4, active compounds read low 0.0689 | locus YAL026C, strain drs2, active compounds read low 0.0618 | locus YAL030W, strain snc1, active compounds read low 0.0584 | locus YBL061C, strain skt5, active compounds read low 0.0681 | locus YBR009C, strain hhf1, active compounds read low 0.0728 | locus YBR021W, strain FUR4, active compounds read low 0.0965 | locus YBR023C, strain chs3, active compounds read low 0.0675 | locus YBR171W, strain sec66, active compounds read low 0.0802 | locus YBR229C, strain ROT2, active compounds read low 0.052 | locus YBR231C, strain swc5, active compounds read low 0.0683 | locus YBR279W, strain paf1, active compounds read low 0.0672 | locus YCL011C, strain gbp2, active compounds read low 0.0581 | locus YCL016C, strain dcc1, active compounds read low 0.0685 | locus YCL029C, strain bik1, active compounds read low 0.0621 | locus YCL061C, strain MRC1, active compounds read low 0.0686 | locus YCL069W, strain vba3, active compounds read low 0.0611 | locus YCR088W, strain abp1, active compounds read low 0.0601 | locus YDL005C, strain med2, active compounds read low 0.081 | locus YDL035C, strain GPR1, active compounds read low 0.0513 | locus YDL040C, strain nat1, active compounds read low 0.061 | locus YDL074C, strain BRE1, active compounds read low 0.0852 | locus YDL101C, strain DUN1, active compounds read low 0.0624 | locus YDL185W, strain tfp1, active compounds read low 0.0604 | locus YDL192W, strain arf1, active compounds read low 0.0611 | locus YDR001C, strain nth1, active compounds read low 0.0598 | locus YDR069C, strain doa4, active compounds read low 0.0662 | locus YDR101C, strain arx1, active compounds read low 0.0573 | locus YDR137W, strain rgp1, active compounds read low 0.0942 | locus YDR150W, strain NUM1, active compounds read low 0.0564 | locus YDR159W, strain sac3, active compounds read low 0.104 | locus YDR162C, strain NBP2, active compounds read low 0.0519 | locus YDR195W, strain ref2 0.122 | locus YDR297W, strain sur2, active compounds read low 0.0587 | locus YDR318W, strain mcm21, active compounds read low 0.0644 | locus YDR334W, strain swr1, active compounds read low 0.0636 | locus YDR335W, strain msn5, active compounds read low 0.0604 | locus YDR388W, active compounds read low 0.0563 | locus YDR392W, strain spt3, active compounds read low 0.102 | locus YDR502C, strain sam2, active compounds read low 0.0617 | locus YEL003W, strain gim4, active compounds read low 0.0591 | locus YEL037C, strain rad23, active compounds read low 0.0593 | locus YEL061C, strain CIN8 (second series), active compounds read low 0.0642 | locus YEL061C, strain CIN8, active compounds read low 0.0538 | locus YER015W, strain faa2, active compounds read low 0.0649 | locus YER016W, strain bim1, active compounds read low 0.0653 | locus YER110C, active compounds read low 0.0752 | locus YER111C, strain swi4, active compounds read low 0.0747 | locus YER155C, strain BEM2 (second series), active compounds read low 0.0952 | locus YER155C, strain BEM2, active compounds read low 0.0682 | locus YER167W, strain BCK2, active compounds read low 0.0543 | locus YFR010W, strain ubp6, active compounds read low 0.0685 | locus YGL078C, strain dbp3, active compounds read low 0.0615 | locus YGL086W, strain mad1, active compounds read low 0.0569 | locus YGL167C, strain pmr1, active compounds read low 0.0764 | locus YGL173C, strain kem1, active compounds read low 0.0718 | locus YGL227W, strain vid30, active compounds read low 0.0622 | locus YGL240W, strain doc1, active compounds read low 0.0817 | locus YGL248W, strain PDE1, active compounds read low 0.0522 | locus YGL253W, strain hxk2, active compounds read low 0.0558 | locus YGR078C, strain PAC10, active compounds read low 0.0545 | locus YGR135W, strain pre9, active compounds read low 0.0622 | locus YGR252W, strain gcn5, active compounds read low 0.164 | locus YHR013C, strain ard1, active compounds read low 0.117 | locus YHR027C, strain rpn1, active compounds read low 0.0678 | locus YHR030C, strain SLT2, active compounds read low 0.0537 and 0.0956 | locus YHR079C, strain IRE1 (second series), active compounds read low 0.0577 | locus YHR079C, strain IRE1, active compounds read low 0.111 | locus YHR094C, strain hxt1, active compounds read low 0.0579 | locus YHR129C, strain ARP1, active compounds read low 0.0604 | locus YHR142W, strain chs7, active compounds read low 0.0777 | locus YHR200W, strain rpn10, active compounds read low 0.0589 | locus YIL066C, strain RNR3, active compounds read low 0.0511 | locus YIL073C, strain SPO22, active compounds read low 0.113 | locus YIL125W, strain kgd1, active compounds read low 0.0608 | locus YIR030C, strain dcg1, active compounds read low 0.0598 | locus YJL092W, strain hpr5, active compounds read low 0.0603 | locus YJL095W, strain BCK1 (second series), active compounds read low 0.0629 | locus YJL095W, strain BCK1, active compounds read low 0.0641 and 0.0953 | locus YJL115W, strain asf1, active compounds read low 0.0768 | locus YJL129C, strain trk1, active compounds read low 0.0933 | locus YJL134W, strain LCB3, active compounds read low 0.0509 | locus YJL154C, strain vps35, active compounds read low 0.064 | locus YJL164C, strain tpk1, active compounds read low 0.0692 | locus YJL166W, strain qcr8, active compounds read low 0.0996 | locus YJL168C, strain set2, active compounds read low 0.0599 | locus YJL187C, strain SWE1 (second series), active compounds read low 0.0508 | locus YJL187C, strain SWE1, active compounds read low 0.0629
